# Experimental data from PubChem BioAssay AID1159580 (chemical genetic matrix, 2015).
# Where “and” joins values, the source holds several entries; their conditions need not be identical. Identical values can stand only once. The campaign covered roughly 5,500 compounds. About 2,000 (36%) were called active. Roughly 18% stayed inconclusive and do not appear here. Cut-off read from the data, not from the text of the source: active = normalized growth mostly below about 0.91 (no sharp cut-off); inconclusive = no clear call, values can overlap the other calls; inactive = mostly above about 0.92. This is one part of the list.
# Experiment: chemical genetic growth profiling, strain panel (AID 1159580);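 note: tested at 20 µM; growth read once vehicle control cultures reached saturation at 30 °C; 1 = growth at the plate median or of vehicle wells; lower values mean less growth of the strain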
# Settings: S. cerevisiae deletion strains, growth OD
structure (smiles),measurement,setting,value
C=C[C@@](C)(O)CCC1C(=C)CCC2[C@@](C)(CO)CCC[C@]12C (stereo partly drawn),normalized growth,"locus YAL021C, strain ccr4, stronger effect = lower value",0.994 (inactive)
same,normalized growth,"locus YAL026C, strain drs2, stronger effect = lower value",0.972 (inactive)
same,normalized growth,"locus YAL030W, strain snc1, stronger effect = lower value",1.07 (inactive)
same,normalized growth,"locus YBL061C, strain skt5, stronger effect = lower value",1.06 (inactive)
same,normalized growth,"locus YBR009C, strain hhf1, stronger effect = lower value",0.925 (inactive)
same,normalized growth,"locus YBR021W, strain FUR4, stronger effect = lower value",0.772 (active)
same,normalized growth,"locus YBR023C, strain chs3, stronger effect = lower value",1.02 (inactive)
same,normalized growth,"locus YBR171W, strain sec66, stronger effect = lower value",1.08 (inactive)
same,normalized growth,"locus YBR229C, strain ROT2, stronger effect = lower value",1.06 (inactive)
same,normalized growth,"locus YBR231C, strain swc5, stronger effect = lower value",1.12 [resistant] (active)
same,normalized growth,"locus YBR279W, strain paf1, stronger effect = lower value",0.997 (inactive)
same,normalized growth,"locus YCL011C, strain gbp2, stronger effect = lower value",1.02 (inactive)
same,normalized growth,"locus YCL016C, strain dcc1, stronger effect = lower value",0.974 (inactive)
same,normalized growth,"locus YCL029C, strain bik1, stronger effect = lower value",0.972 (inactive)
same,normalized growth,"locus YCL061C, strain MRC1, stronger effect = lower value",0.963 (inactive)
same,normalized growth,"locus YCL069W, strain vba3, stronger effect = lower value",1.03 (inactive)
same,normalized growth,"locus YCR088W, strain abp1, stronger effect = lower value",1.06 (inactive)
same,normalized growth,"locus YDL005C, strain med2, stronger effect = lower value",1.05 (inactive)
same,normalized growth,"locus YDL035C, strain GPR1, stronger effect = lower value",0.794 (active)
same,normalized growth,"locus YDL040C, strain nat1, stronger effect = lower value",1.08 [resistant] (active)
same,normalized growth,"locus YDL074C, strain BRE1, stronger effect = lower value",0.982 (inactive)
same,normalized growth,"locus YDL101C, strain DUN1, stronger effect = lower value",1.05 (inactive)
same,normalized growth,"locus YDL134C, strain PPH21, stronger effect = lower value",0.979 (inactive)
same,normalized growth,"locus YDL185W, strain tfp1, stronger effect = lower value",1.02 (inactive)
same,normalized growth,"locus YDL192W, strain arf1, stronger effect = lower value",0.989 (inactive)
same,normalized growth,"locus YDR001C, strain nth1, stronger effect = lower value",1.08 [resistant] (active)
same,normalized growth,"locus YDR069C, strain doa4, stronger effect = lower value",1.05 (inactive)
same,normalized growth,"locus YDR101C, strain arx1, stronger effect = lower value",0.915 (active)
same,normalized growth,"locus YDR137W, strain rgp1, stronger effect = lower value",0.758 (active)
same,normalized growth,"locus YDR150W, strain NUM1, stronger effect = lower value",1.09 (inactive)
same,normalized growth,"locus YDR159W, strain sac3, stronger effect = lower value",0.997 (inactive)
same,normalized growth,"locus YDR162C, strain NBP2, stronger effect = lower value",0.84 (inactive)
same,normalized growth,"locus YDR195W, strain ref2",1.25 [resistant] (active)
same,normalized growth,"locus YDR297W, strain sur2, stronger effect = lower value",1.04 (inactive)
same,normalized growth,"locus YDR318W, strain mcm21, stronger effect = lower value",0.99 (inactive)
same,normalized growth,"locus YDR334W, strain swr1, stronger effect = lower value",1.1 [resistant] (active)
same,normalized growth,"locus YDR335W, strain msn5, stronger effect = lower value",0.982 (inactive)
same,normalized growth,"locus YDR388W, stronger effect = lower value",1.02 (inactive)
same,normalized growth,"locus YDR392W, strain spt3, stronger effect = lower value",0.833 (inactive)
same,normalized growth,"locus YDR502C, strain sam2, stronger effect = lower value",0.985 (inactive)
same,normalized growth,"locus YEL003W, strain gim4, stronger effect = lower value",0.948 (inactive)
same,normalized growth,"locus YEL037C, strain rad23, stronger effect = lower value",1.05 (inactive)
same,normalized growth,"locus YEL061C, strain CIN8 (second series), stronger effect = lower value",1.07 (inactive)
same,normalized growth,"locus YEL061C, strain CIN8, stronger effect = lower value",1.07 (inactive)
same,normalized growth,"locus YER015W, strain faa2, stronger effect = lower value",1 (inactive)
same,normalized growth,"locus YER016W, strain bim1, stronger effect = lower value",1.05 (inactive)
same,normalized growth,"locus YER110C, stronger effect = lower value",1.06 (inactive)
same,normalized growth,"locus YER111C, strain swi4, stronger effect = lower value",1.07 (inactive)
same,normalized growth,"locus YER155C, strain BEM2 (second series), stronger effect = lower value",1.22 [resistant] (active)
same,normalized growth,"locus YER155C, strain BEM2, stronger effect = lower value",1.09 [resistant] (active)
same,normalized growth,"locus YER167W, strain BCK2, stronger effect = lower value",1.01 (inactive)
same,normalized growth,"locus YFR010W, strain ubp6, stronger effect = lower value",1.07 (inactive)
same,normalized growth,"locus YGL078C, strain dbp3, stronger effect = lower value",0.871 (active)
same,normalized growth,"locus YGL086W, strain mad1, stronger effect = lower value",1 (inactive)
same,normalized growth,"locus YGL167C, strain pmr1, stronger effect = lower value",1.06 (inactive)
same,normalized growth,"locus YGL173C, strain kem1, stronger effect = lower value",0.913 (inactive)
same,normalized growth,"locus YGL227W, strain vid30, stronger effect = lower value",1.06 (inactive)
same,normalized growth,"locus YGL240W, strain doc1, stronger effect = lower value",0.974 (inactive)
same,normalized growth,"locus YGL248W, strain PDE1, stronger effect = lower value",0.982 (inactive)
same,normalized growth,"locus YGL253W, strain hxk2, stronger effect = lower value",1.02 (inactive)
same,normalized growth,"locus YGR078C, strain PAC10, stronger effect = lower value",1.02 (inactive)
same,normalized growth,"locus YGR135W, strain pre9, stronger effect = lower value",0.992 (inactive)
same,normalized growth,"locus YGR252W, strain gcn5, stronger effect = lower value",0.92 (inactive)
same,normalized growth,"locus YHR013C, strain ard1, stronger effect = lower value",1.11 (inactive)
same,normalized growth,"locus YHR027C, strain rpn1, stronger effect = lower value",1.02 (inactive)
same,normalized growth,"locus YHR030C, strain SLT2, stronger effect = lower value",1.09 [resistant] (active) and 0.872 (inactive)
same,normalized growth,"locus YHR079C, strain IRE1 (second series), stronger effect = lower value",1.05 (inactive)
same,normalized growth,"locus YHR079C, strain IRE1, stronger effect = lower value",0.862 (inactive)
same,normalized growth,"locus YHR094C, strain hxt1, stronger effect = lower value",1.04 (inactive)
same,normalized growth,"locus YHR129C, strain ARP1, stronger effect = lower value",1.05 (inactive)
same,normalized growth,"locus YHR142W, strain chs7, stronger effect = lower value",1.01 (inactive)
same,normalized growth,"locus YHR200W, strain rpn10, stronger effect = lower value",1.02 (inactive)
same,normalized growth,"locus YIL066C, strain RNR3, stronger effect = lower value",0.996 (inactive)
same,normalized growth,"locus YIL073C, strain SPO22, stronger effect = lower value",1.01 (inactive)
same,normalized growth,"locus YIL125W, strain kgd1, stronger effect = lower value",0.973 (inactive)
same,normalized growth,"locus YIR030C, strain dcg1, stronger effect = lower value",1.05 (inactive)
same,normalized growth,"locus YJL092W, strain hpr5, stronger effect = lower value",1.02 (inactive)
same,normalized growth,"locus YJL095W, strain BCK1 (second series), stronger effect = lower value",1.07 (inactive)
same,normalized growth,"locus YJL095W, strain BCK1, stronger effect = lower value",1.02 (inactive) and 0.886 (inactive)
same,normalized growth,"locus YJL115W, strain asf1, stronger effect = lower value",1.07 (inactive)
same,normalized growth,"locus YJL129C, strain trk1, stronger effect = lower value",1.02 (inactive)
same,normalized growth,"locus YJL134W, strain LCB3, stronger effect = lower value",1.07 (inactive)
same,normalized growth,"locus YJL154C, strain vps35, stronger effect = lower value",1.09 [resistant] (active)
same,normalized growth,"locus YJL164C, strain tpk1, stronger effect = lower value",0.963 (inactive)
same,normalized growth,"locus YJL166W, strain qcr8, stronger effect = lower value",0.968 (inactive)
same,normalized growth,"locus YJL168C, strain set2, stronger effect = lower value",1.07 (inactive)
same,normalized growth,"locus YJL187C, strain SWE1 (second series), stronger effect = lower value",0.995 (inactive)
same,normalized growth,"locus YJL187C, strain SWE1, stronger effect = lower value",1.01 (inactive)
